Results from the supplement of paper PMC13380429.

Test system: Vero E6 infected with SARS-CoV-2
Assay: inhibition of SARS-CoV-2 cytopathic effect; higher = more antiviral protection, active = above 15
Details: 48 h

Measured: inhibition of SARS-CoV-2 cytopathic effect

Clc1cccc(C(c2ccc3[nH]cnc3c2)n2ccnc2)c1 (stereo not given) [liarozole]
inactive: 1 nM 0.27% | 8.33 nM 3.78% | 100 nM 1.18% | 833.33 nM 1.7% | 10000 nM 1.64%

CCn1cc(C(=O)O)c(=O)c2cc(F)c(N3CCN(C)CC3)cc21 [pefloxacin]
inactive: 1 nM 2.27% | 8.33 nM -0.13% | 100 nM 2.84% | 833.33 nM -0.06% | 10000 nM 1.98%

CCC(C)(Oc1ccc(C2(c3ccc(OC(C)(CC)C(=O)O)cc3)CCCCC2)cc1)C(=O)O (stereo not given) [clinofibrate]
inactive: 1 nM -0.17% | 8.33 nM -1.53% | 100 nM -1.92% | 833.33 nM -1.83% | 10000 nM 0.41%

CC(C)C[C@H](NC(=O)[C@H](CCc1ccccc1)NC(=O)CN1CCOCC1)C(=O)N[C@@H](Cc1ccccc1)C(=O)N[C@@H](CC(C)C)C(=O)[C@@]1(C)CO1 [carfilzomib]
active: 833.33 nM 34.9%
inactive: 1 nM -1.68% | 8.33 nM -2.43% | 100 nM 11.4% | 10000 nM 10.2%

COc1cc([C@@H]2c3cc4c(cc3[C@@H](O[C@@H]3O[C@@H]5CO[C@@H](c6cccs6)O[C@H]5[C@H](O)[C@H]3O)[C@H]3COC(=O)[C@H]23)OCO4)cc(OC)c1O [teniposide]
inactive: 1 nM 1.37% | 8.33 nM 2.49% | 100 nM 4.69% | 833.33 nM 1.54% | 10000 nM -7.08%

Oc1c(Br)cc(Br)c2cccnc12 [broxyquinoline]
inactive: 1 nM -1.46% | 8.33 nM 2.01% | 100 nM -2.42% | 833.33 nM -2.35% | 10000 nM -5.91%

CCC(CC)O[C@@H]1C=C(C(=O)O)C[C@H](N)[C@H]1NC(C)=O [oseltamivir-carboxylate]
inactive: 1 nM -1.71% | 8.33 nM 0.87% | 100 nM 0.49% | 833.33 nM 1.32% | 10000 nM -0.82%

CN1CCN(C(=O)c2nc3ccc(Cl)cc3[nH]2)CC1
inactive: 1 nM -2% | 8.33 nM 1.3% | 100 nM 0.78% | 833.33 nM 1.23% | 10000 nM 1.76%

CCC(Cc1c(I)cc(I)c(N)c1I)C(=O)O (stereo not given) [iopanic-acid]
inactive: 1 nM 2.78% | 8.33 nM 2.89% | 100 nM 1.6% | 833.33 nM 0.47% | 10000 nM 2.12%

CNS(=O)(=O)Cc1ccc2[nH]cc(CCN(C)C)c2c1 [sumatriptan]
inactive: 1 nM 1.16% | 8.33 nM 0.24% | 100 nM 1.25% | 833.33 nM 0.28% | 10000 nM -0.08%

COc1ccn2ncc(-c3nc4[nH]nc(NC(=O)c5ccc(F)cc5)c4cc3F)c2c1
inactive: 1 nM 1.72% | 8.33 nM -0.95% | 100 nM 0.38% | 833.33 nM -3.07% | 10000 nM -6.79%

CCCC(CCC)C(=O)Nc1ccn([C@@H]2O[C@H](CO)[C@@H](O)C2(F)F)c(=O)n1
inactive: 1 nM -0.06% | 8.33 nM -1.71% | 100 nM -2.25% | 833.33 nM -0.4% | 10000 nM -4.21%

O=C(CCCl)NCc1ccccc1 [beclamide]
inactive: 1 nM -5.2% | 8.33 nM -1.11% | 100 nM 0.49% | 833.33 nM 0.86% | 10000 nM -1.73%

COCCOc1ccc2c(c1)ncn2-c1ccc2cccc(N3CCC(N)CC3)c2n1
inactive: 1 nM -0.92% | 8.33 nM 2.04% | 100 nM 0.64% | 833.33 nM 1.12% | 10000 nM -2.22%

O=c1cc(-c2ccccc2)oc2cc(O)cc(O)c12 [chrysin]
inactive: 1 nM -1.5% | 8.33 nM 0.24% | 100 nM -1.23% | 833.33 nM -7.18% | 10000 nM -3.61%

Clc1ccc([C@]23CNC[C@H]2C3)cc1Cl [amitifadine]
inactive: 1 nM 0.8% | 8.33 nM 2.82% | 100 nM 0.87% | 833.33 nM 1.86% | 10000 nM 3.82%

CC1=CC(=O)c2ccccc2C1=O [menadione]
inactive: 1 nM 1% | 8.33 nM 1.27% | 100 nM -0.28% | 833.33 nM -0.16% | 10000 nM -2.15%

O=c1ccc2cc3ccoc3cc2o1 [psoralen]
inactive: 1 nM -1.78% | 8.33 nM 1.39% | 100 nM 1.55% | 833.33 nM 0.22% | 10000 nM -0.41%

CC(=O)N1CCN(C)CC1 [1-acetyl-4-methylpiperazine]
inactive: 1 nM 4.74% | 8.33 nM 3.75% | 100 nM 3.95% | 833.33 nM 4.36% | 10000 nM -0.21%

N[C@@H]1[C@H]2CN(c3nc4c(cc3F)c(=O)c(C(=O)O)cn4-c3ccc(F)cc3F)C[C@@H]12 [trovafloxacin]
inactive: 1 nM -8.03% | 8.33 nM -6.09% | 100 nM -4.83% | 833.33 nM -0.82% | 10000 nM -1.33%

CCC[C@@H]1C[C@@H](C(=O)N[C@@H]([C@H]2O[C@H](SC)[C@H](O)[C@@H](O)[C@H]2O)[C@H](C)Cl)N(C)C1
inactive: 1 nM 0.61% | 8.33 nM -0.55% | 100 nM -0.83% | 833.33 nM -2.28% | 10000 nM -4.1%

Clc1cccc(SC2CCNCC2)n1 [anpirtoline]
inactive: 1 nM -4.7% | 8.33 nM -4.88% | 100 nM 1.08% | 833.33 nM 0.38% | 10000 nM -4.79%

COc1ccc2c3c1O[C@H]1C[C@@H](O)C=C[C@@]31CCN(C)C2 [galantamine]
inactive: 1 nM 0.63% | 8.33 nM 3.15% | 100 nM 2.16% | 833.33 nM 2.11% | 10000 nM 0.3%
